Assay outcomes from PubChem BioAssay.
Only some compounds are listed: those with a hit (about 21% of all), similar ones and a draw of the others.
Pf growth 96h – P. falciparum growth inhibition at 96 hours | hit rate 6.9% among 320,000 | P. falciparum luciferase reporter growth, 96 h | Potency, µM (titrated, usually from 28.7 µM), for inactives: at the highest dose activity change, negative = inhibition, actives largely listed as inhibitors | AID 504834; also: potency is read from the fitted curve at half-maximal effect; % is scaled to controls: 0 for no effect and ±100 for the full control effect
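Luminescence readout: decreased luciferase signal marks inhibited growth of reporter-expressing P. falciparum in infected red cells (2% hematocrit, 0.05% parasitemia final), exposed to compound two generations (96 h, 37 C, 5% CO2).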
Cycloheximide cs – counter-screen hit for Shiga toxin inhibitors, cycloheximide. cell reporter, cycloheximide protein synthesis inhibition counterscreen. max response, %. hit rate 12% among 300,000. AID 2314; in the data active = max response mostly above about 13%, no sharp cut-off; inactive = mostly below about 14%; also: read at 38.3 µM for the half of the compounds with a filed dose; 0% is about no effect
NS1 function inh – blocks influenza NS1 protein function. hit rate 0.4% among 270,000. AID 2326. Potency, µM (top dose mostly 46.1 µM), without a hit: top-dose activity, positive = more growth; calls by dose curve; also: potency is read from the fitted curve at half-maximal effect; actives are rising curves; nearly all actives have a fitted effect of over 50% in size
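A cell-based growth assay was used: compounds that relieve NS1-induced slow growth of budding yeast raise OD600. Assay medium was yeast nitrogen base with ammonium sulphate and -URA supplement, pH 6.0, with 2% galactose.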
Pf growth 48h – P. falciparum growth inhibition at 48 hours (one generation); P. falciparum luciferase growth in erythrocytes, 48 h; Potency, µM (titrated, usually from 28.7 µM), for inactives: at the highest dose activity change, negative = inhibition, hits mostly inhibitors; hit rate 5.9% among 310,000; AID 504832; also: potency is read from the fitted curve at half-maximal effect; % is scaled to controls: 0 for no effect and ±100 for the full control effect
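Parasite viability was followed by luminescence of a genomically integrated firefly luciferase. Cultures held 0.1% parasitemia at 2% hematocrit (final), incubated under 5% CO2 at 37 C.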
Giardia FBPA inh – blocks Giardia fructose-bisphosphate aldolase activity. A8B2U2. purified Giardia FBPA. Potency, µM (titrated, usually from 59.6 µM), without a hit: top-dose activity, negative = inhibition, hits mostly inhibitors. hit rate 0.71% among 290,000; also: potency is read from the fitted curve at half-maximal effect; % is scaled to controls: 0 for no effect and ±100 for the full control effect; nearly all actives have a fitted effect of over 55% in size
Target sequence (A8B2U2 whole entry, looked up): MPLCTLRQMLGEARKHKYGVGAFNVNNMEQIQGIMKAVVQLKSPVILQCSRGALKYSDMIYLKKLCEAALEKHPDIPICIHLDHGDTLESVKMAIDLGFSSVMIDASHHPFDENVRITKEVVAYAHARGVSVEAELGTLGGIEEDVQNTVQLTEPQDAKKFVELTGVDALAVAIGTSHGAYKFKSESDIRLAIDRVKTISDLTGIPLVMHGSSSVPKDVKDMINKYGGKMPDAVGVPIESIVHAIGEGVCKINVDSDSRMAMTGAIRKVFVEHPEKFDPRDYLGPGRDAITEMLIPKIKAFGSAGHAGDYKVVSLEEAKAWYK
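Giardia FBPA (40 nM reagent) was preincubated 10 min at RT with compound (up to 57.5 uM final), then substrate plus GAPDH/TPI/NAD/arsenate coupling system with diaphorase/resazurin was added; resorufin fluorescence (525/598 nm) was read after 20 min.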
Shiga inhibitor – blocks Shiga toxin action in Vero cells; Vero cells, Shiga toxin protein synthesis inhibition reporter; inhibition, % at 38.7 µM; hit rate 9.2% among 290,000; in the data active = inhibition mostly above about 28%, no sharp cut-off; inactive = mostly below about 43%; also: 0% is about no effect
An asterisk follows results filed as active; i = inactive; ? = inconclusive; · = not tested or not shown; ! = not confirmed by another sample; [ ] = dose if it differs, or a comment. Unless noted, calls follow the shape of the dose curve; as a rule, active = well fitted curve in the direction sought with a large enough effect; inconclusive = small, poorly fitted or top-dose-only effect, or another doubt; inactive = no such curve, though single readings can be large; an effect the other way counts as inactive or inconclusive.

SMILES	Pf growth 96h	Cycloheximide cs	NS1 function inh	Pf growth 48h	Giardia FBPA inh	Shiga inhibitor
N#CCC(CNc1ncc(C(F)(F)F)cc1Cl)OC(=O)c1cccc([N+](=O)[O-])c1 (configuration not stated)	4.7µM*	-1	-3%	13µM*	-2%	0
Cc1cc(C)n2nc(C(=O)NCCc3ccccc3)nc2n1	62%	68*	-3%	·	-6%	92*
COc1cc(C(=O)NCC(=O)Nc2c(C)cccc2C)ccc1OCc1ccccc1	-50%	·	·	?	·	·
O=C(c1nc2ccccc2[nH]1)c1ccccc1[N+](=O)[O-]	59%	32*	0%	146%	-20%	73*
CC(=O)Nc1ccc(C2=CC(=O)CC(C)(C)C2)cc1	40%	·	·	35%	·	·
COc1ccc(CNC(=O)C(C)OC(=O)CN2C(=O)COc3ccccc32)cc1 (configuration not stated)	-3%	-6	-12%	6%	9%	-3
Cc1ccc(C)c(-c2ccc(C(=O)O)o2)c1	·	23	·	·	-13%[136 µM]	i
O=C(COC(=O)CNS(=O)(=O)c1ccccc1)Nc1ncc(Cl)cc1Cl	0%	·	·	2%	·	·
CN(Cc1ccco1)S(=O)(=O)c1ccc2c(c1)CCN2C(=O)CCC(=O)O	13µM*	-4	5%	-16%	10%	-17
O=C(c1ccc(CNS(=O)(=O)c2ccc(Br)cc2)cc1)N1CCCCCC1	0%	-8	-6%	-1%	·	5
O=C(Nc1cnc2sc3c(n2c1=O)CCCC3)c1ccc(F)cc1	76%	25*	-36%	40%	-5%	44*
COc1ccc(CN(C(=O)c2snc(C(N)=O)c2N)C(C(=O)NC(C)(C)C)c2ccco2)cc1 (configuration not stated)	9.3µM*	-2	-7%	?	5%	-9
COc1ccc(NC(=O)CCSc2ccc(F)cc2)cc1	75%	34*	·	202%	0%	57*
NC(=O)NC(=O)C(Nc1ccc(N2CCCCC2)cc1)c1ccccc1 (configuration not stated)	131%	51*	-6%	101%	-2%	121*
Cn1ncc(Cl)c1C(=O)Nc1cccnc1	9%	-4	6%	41%	0%	-4
Cc1cc2n(n1)C(c1ccccc1)CC(c1ccc(Br)cc1)=N2 (configuration not stated)	-9%	37*	5%	?	2%	29*
COc1cc2c(cc1OC)C(c1cccc(Cl)c1Cl)CC(=O)N2 (configuration not stated)	?	2	8%	-20%	5%	11
c1ccc(CCn2nnnc2C(c2cccs2)N2CCN(Cc3ccc4c(c3)OCO4)CC2)cc1 (configuration not stated)	-5%	7	-5%	?	-22%	-4
CCN1CCN(c2cc(C)c3cc(NC(=O)Cc4ccccc4OC)ccc3n2)CC1	?	8	5%	12µM*	2%	-14
O=C(CN1C(=O)C2CCCCC2C1=O)OCC(=O)c1ccc(F)cc1 (configuration not stated)	24%	·	·	7%	·	·
CCn1c(/C=C/c2ccccc2C)nc2ccccc2c1=O	-15%	19*	-16%	1%	0%	51*
CN(Cc1ccc(C#CCCO)cc1)CC1CCCN(CCc2ccc(Cl)cc2)C1 (configuration not stated)	-12%	2	7%	5.2µM*	-4%	-5
Cc1nn(-c2ccccc2)c(N)c1Sc1ccc([N+](=O)[O-])cc1	?	20*	-42%	13%	-13%	12
COC(=O)C1=C(c2ccc(F)cc2OCc2ccccc2)C[C@@H]2CC[C@H]1N2C(=O)NCc1ccc(OC)cc1	?	·	·	13µM*	·	·
Nc1c(C(=O)Nc2ccc3c(c2)OCCO3)nnn1CCc1ccccc1	-23%	20*	-10%	·	-10%	56*
SMILES	Pf growth 96h	Cycloheximide cs	NS1 function inh	Pf growth 48h	Giardia FBPA inh	Shiga inhibitor
Cc1ccc(C(C(=O)NCC2CCCO2)N(Cc2ccccc2)C(=O)c2ccc(-c3ccccc3)[nH]2)o1 (configuration not stated)	?	5	27%	8.3µM*	-4%	11
c1csc(CNc2nc(-c3ccoc3)nc3ccccc23)c1	·	·	·	·	-9%	·
O=C(NCc1ccon1)C1CCC(=O)N(Cc2cccc(C(F)(F)F)c2)C1 (configuration not stated)	81%	20*	-3%	35%	3%	39
C[C@H]1c2cccc(O)c2C(O)=C2C(=O)[C@]3(O)C(O)=C(C(N)=O)C(=O)[C@@H](N(C)C)[C@@H]3[C@@H](O)[C@@H]21	0.74µM*	10*!	-1%	4.7µM*	?	-6
O=[N+]([O-])c1ccc(O)c(/C=N/n2c(CO)nc3ccccc32)c1	13µM*	-3	-45%	?	-7%	-2
C=CCn1c(=N)n(CC(=O)c2ccc(Cl)cc2)c2ccccc21	0%	8	-3%	?	-5%	-1
COc1ccc(OC)c(NC(=O)C2CCN(c3ncccn3)CC2)c1	127%	-2	-8%	-21%	1%	-12
COc1ccccc1/C=C/C=N/NC(=O)c1cc(-c2ccc(C)o2)[nH]n1	?	2	18%	?	-4%	-8
CCOC(=O)c1sc2nc(CC(=O)OC)nc(N3CCN(c4ccccn4)CC3)c2c1C	-2%	-1	-50%	?	-6%	16
COc1ccccc1OCCCOc1ccc([N+](=O)[O-])cc1Cl	87%	50*	-19%	55%	·	126*
CCOc1ccc(-c2nc(CSCC(=O)NCc3ccco3)c(C)o2)cc1	13µM*	-3	-9%	?	-5%	11
Cc1cc(C)c(S(=O)(=O)c2cccc(Br)c2C)c(=O)[nH]1	25%	8	0%	16%	-3%	-1
CC(C)(C)c1cc(C(=O)N2CCc3ccccc32)ccn1	10%[5.75 µM]	9	-3%	?	-7%	40*
COc1ccccc1C(=O)Nc1ccc2[nH]ncc2c1	7.4µM*	16*	-11%	5%	9%	24
O=C(C1CCC1)N1CCN(c2ccnc3cc(Cl)ccc23)CC1	10µM*	-2	-45%	13µM*	-1%	6
O=C(Nc1cccc(-c2csc(Nc3ccc(Cl)cc3)n2)c1)c1cccc(C(F)(F)F)c1	?	12*	-39%	?	-6%	42*
CC1CCN(C(=O)C(C)NCc2ccc(F)cc2)CC1 (configuration not stated)	?	2	9%	2%	?	-4
Cc1nn(CC2CCCCC2)c(N)c1-c1ccccc1	?	44*	-83%	·	6%	65*
COC(=O)[C@@]1(Cc2ccccc2)[C@H]2c3cc(C(=O)N4CCCC4)[nH]c3C[C@H]2CN1C(=O)c1ccccc1	·	·	·	·	-3%	·
COC(=O)C1=C(c2ccc(F)cc2OCc2ccccc2)C[C@@H]2CC[C@H]1N2C(=O)NCCOc1ccccc1Cl	?	·	·	2.6µM*	·	·
O=[N+]([O-])c1ccc(N2CCCC2)c2ccncc12	-6%	2	0%	?	-23%	9
O=C(CNc1n[nH]c(=O)[nH]c1=O)N/N=C/C1CC=CCC1 (configuration not stated)	-3%	5	2%	21%	0%	38
C[C@@H]1/C=C\CC(=O)OC[C@H]2O[C@@H](C=C[C@@H]2O)[C@H](C)/C=C\CC(=O)OC1	·	·	·	·	-1%[12.9 µM]	·
O=C(Nc1cccc(F)c1)N1CC[C@@]2(CCCN(C(=O)c3cccc(F)c3)C2)C1	·	·	·	·	0%	·
